# GALC G270D act – raises human GALC G270D mutant activity in cells; P54803; 145M-Twi-hGALC-G270D cells, HMU-beta-Gal fluorescence, 48 h; Potency, µM (series often up to 57.5 µM), hits mostly activators; 45,000 compounds, 0.1% hits; further: 0% is about no effect; nearly all actives have a fitted effect of over 65% in size
#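 qHTS, 1536-well; 145M-Twi-hGALC-G270D cells (WT line also made) in DMEM/F12 + 10% FBS; compound incubation on live cells; HMU-β-gal 0.1 mM final, pH 5.2, NaTC; carbonate stop; fluorescence increase = enhanced residual activity.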
# FH mod – Identification of activators of human fumarate hydratase by quantitative high-throughput screening. Potency, µM (doses to about 79.9 µM), for the others: top-dose activity change, negative = inhibition, actives largely listed as inhibitors. 54,000 compounds, 0.22% hits. AID 1347055, 2019. FH coupled MDH/diaphorase resazurin fluorescence, 15 min; further: on the % scale 0 is the no-effect control and ±100 the full control effect; the screen sought activators but most active calls are inhibition curves; nearly all actives have a fitted effect of over 45% in size
# NTMT1 inh – NTMT1 methyltransferase inhibition; Potency, µM (doses to about 114 µM), without a hit: at the highest dose activity change, negative = inhibition, usual class: inhibitors; 59,000 compounds, 2.5% hits; AID 1645870; Q9BV86; NTMT1 MTase-Glo SAH luminescence, purified enzyme;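 further: plate controls were DMSO vehicle for no effect and no enzyme for full effect; nearly all actives have a fitted effect of over 65% in size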
# Target sequence (Q9BV86 whole entry, looked up): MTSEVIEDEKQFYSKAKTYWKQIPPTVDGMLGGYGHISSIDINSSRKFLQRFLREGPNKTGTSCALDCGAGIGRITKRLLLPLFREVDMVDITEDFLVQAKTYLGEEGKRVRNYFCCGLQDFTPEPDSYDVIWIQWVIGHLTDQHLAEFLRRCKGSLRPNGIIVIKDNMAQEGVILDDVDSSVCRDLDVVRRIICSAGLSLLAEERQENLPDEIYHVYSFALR
# * marks the source's active call; other numbers are inactive results; i = inactive; ? = inconclusive; · = no result given; ! = not confirmed by another sample; [ ] = remark or other dose. The entries come from a sample that favours hits as a whole. The call rests on the fitted dose curve; in most records, active means well fitted curve in the direction sought with a large enough effect; inconclusive means small, poorly fitted or top-dose-only effect, or another doubt; inactive means no such curve, though single readings can be large; an effect the other way counts as inactive or inconclusive. Potency means the concentration at half of the fitted maximal effect.
SMILES,GALC G270D act,FH mod,NTMT1 inh
COc1cc(C(CC(=O)Nc2ccc(C)c(F)c2)N2Cc3ccccc3C2=O)cc(OC)c1OC (stereo unspecified),i,3.2%,5.2%
CCN(CC)CCNC(=O)c1c(C)[nH]c(/C=C2\C(=O)Nc3ccc(F)cc32)c1C,i,12.6µM*!,35.5µM*
N#C/C(=C\c1ccc(O)c(O)c1)C(=O)NCCc1ccccc1,·,31.6µM*,·
COc1cncc(NC(=O)c2cccs2)c1,·,·,3.2%[57.5 µM]
CC1(C=O)CCCC2(C)C1CCC13CC(CO)C(CCC12)C3 (stereo unspecified),·,0.2%,-8.6%[57.5 µM]
O=C1NC(=O)C(=Cc2ccc(-c3ccc(F)cc3)o2)S1,·,-16.4%[53.3 µM],21.5µM*
COC(=O)c1cc(Cl)ccc1NC(=O)CSc1ncc(S(=O)(=O)c2ccc(Br)cc2)c(=O)[nH]1,i,?,79.4µM*
Cc1ccccc1Sc1ccc(/C=C2\SC(=S)NC2=O)cc1[N+](=O)[O-],·,28.2µM*,25.1µM*
NC(=S)c1ccc[n+]([C@@H]2O[C@@H](COP(=O)([O-])OP(=O)(O)OC[C@H]3O[C@@H](n4cnc5c(N)ncnc54)[C@H](OP(=O)(O)O)C3O)C(O)C2O)c1 (stereo partly specified),·,-7.6%[53.3 µM],·
O=C(Cn1nc2c(cc1=O)CCCC2)NCc1ccc(Cl)cc1,i,5.4%,12.5%
CCN(C(=O)c1cc(S(=O)(=O)N2CCc3ccccc32)cn1C)c1cccc(C)c1,i,-32.3%,89.1µM*
COCCN(C)Cc1ccc2nc3sc(C(=O)N(C)C4CCCCC4)cn3c2c1,·,?,-2.0%[57.5 µM]
Cc1ccsc1CNc1ncnc2ccc(-c3c(C)noc3C)cc12,·,·,-1.5%
O=C(O)C1(Cc2cccc(Nc3nccs3)n2)CCC(Oc2cccc(Cl)c2F)CC1 (stereo unspecified),·,-12.5%,28.2µM*
COC(=O)CCC1(C)C(C(C)(C)O)C(O)CC2(C)Oc3c(C)c4c(c(OC)c3CC21)C(=O)OC4 (stereo unspecified),·,5.5%[53.3 µM],-4.7%[29.8 µM]
O=C1OC2(c3ccc(O)cc3Oc3cc(O)ccc32)c2ccccc21,i,-26.2%[53.3 µM],15.5%[57.5 µM]
CC(C)c1c(C(=O)Nc2ccccc2)c(-c2ccccc2)c(-c2ccc(F)cc2)n1CC[C@@H](O)C[C@@H](O)CC(=O)O,i,2.6%[20.6 µM],35.5µM*!
O=C1Nc2ccccc2/C1=C/c1cc(O)ccc1O,·,?,39.8µM*
CN(Cc1ccc(/C=C/C(=O)NO)cc1)CC12CC3CC(CC(C3)C1)C2,·,·,15.1%
C=C(C)[C@H]1C[C@@H](O)C(=C)CC[C@@H](O)C(=C)[C@@H](O)C1,·,-1.6%,16.1%[57.5 µM]
CCCCNC(=O)CN1CCN(c2ccc(NC(=O)c3ccc(OC)cc3)cc2C(=O)O)CC1,i,8.1%,?
Cc1noc(C)c1-c1ccc2ncnc(NCc3ccccc3C(F)(F)F)c2c1,·,·,8.2%
CC1(C)CC[C@]2(C(=O)O[C@@H]3O[C@H](CO[C@@H]4O[C@H](CO)[C@@H](O)[C@H](O)[C@H]4O[C@@H]4O[C@H](CO)[C@H](O)[C@H](O)[C@H]4O)[C@@H](O)[C@H](O[C@@H]4O[C@H](CO)[C@@H](O)[C@H](O)[C@H]4O)[C@H]3O)CC[C@]3(C)C(=CCC4[C@@]5(C)CC[C@H](O[C@@H]6OC[C@@H](O)[C@H](O)[C@H]6O)[C@@](C)(C(=O)O)C5CC[C@]43C)[C@@H]2C1 (stereo partly specified),·,-0.2%[13.5 µM],18.8%[6.45 µM]
CC(C)c1c(C(=O)Nc2ccccc2)c(-c2ccccc2)c(-c2ccc(F)cc2)n1CC[C@H](O)C[C@@H](O)CC(=O)O,·,9.1%[53.3 µM],29.3%[57.5 µM]
COc1cc(O)c(C(CC(=O)N2CCCC(C(C)C)C2)c2ccc3c(c2)OCO3)c(OC)c1 (stereo unspecified),·,·,12.4%[228 µM]
SMILES,GALC G270D act,FH mod,NTMT1 inh
COC(=O)C[C@H]1C(C)(C)[C@H](OC(=O)C(C)C)[C@@]2(O)C(=O)[C@]1(C)C1CC[C@]3(C)C(CC(=O)O[C@H]3c3ccoc3)[C@]13O[C@@H]32 (stereo partly specified),·,-0.2%[20.6 µM],6.1%[12.6 µM]
CC(=O)c1ccc(N2CCN(C(=O)Nc3ccc(C)cc3)CC2)cc1,i,-4.7%,-1.9%
CCN(CC)S(=O)(=O)c1ccc2c(c1)c(=O)c(C(=O)N(C)Cc1ccccc1)cn2C,25.1µM*,-2.4%,5.8%
CCOc1cc(/C=C(\C#N)C(=O)NCC2CCCO2)ccc1O (stereo unspecified),i,-12.0%,-2.4%
Cc1[nH]c(/C=C2\C(=O)Nc3ccc(F)cc32)c(C)c1C(=O)NCCN1CCCC1,·,-7.5%,?
Oc1ccc(O)cc1,i,3.55µM*,35.5µM*
C=C1[C@H](OC(=O)/C=C(\C)CC)C[C@@H](C(C)C)[C@@H]2[C@H]([C@@H](C)OC(C)=O)C(=O)C[C@@H]12,·,·,-11.2%
COc1ccc(OC)c2sc(N3CCN(C(=O)c4ccco4)CC3)nc12,i,8.9%,-8.4%
CC(C)NCC(O)COc1cccc2ccccc12 (stereo unspecified),·,-9.0%[53.3 µM],·
C[C@@H]1C(=O)O[C@H]2[C@H]1CC[C@@]1(C)C(=O)C=C[C@](C)(O)[C@H]21,·,1.1%,9.6%[57.5 µM]
Cc1ccc(N)cc1O,i,20µM*,?
O=C1CCCC2=C1C(c1[nH]ncc1Cl)NC(=NCc1ccccn1)N2 (stereo unspecified),·,·,11.4%
Cc1ccc(OCCSc2nc3ccccc3n2CC(=O)N2CCCCC2)cc1C,i,-18.1%,17.8%
CO[C@H]1C[C@@H]2CC[C@@H](C)[C@@](O)(O2)C(=O)C(=O)N2CCCC[C@H]2C(=O)O[C@H]([C@H](C)C[C@@H]2CC[C@@H](OCCO)[C@H](OC)C2)CC(=O)[C@H](C)/C=C(/C)[C@@H](O)[C@@H](OC)C(=O)[C@H](C)C[C@H](C)/C=C\C=CC=C1C,·,·,13.4%
OC[C@H]1O[C@@H](n2cnc3c(NC4CCCC4)ncnc32)[C@H](O)C1O (stereo partly specified),·,-1.9%[53.3 µM],·
Cn1cc(-c2cnn3c(N)c(Br)c([C@H]4CCCNC4)nc23)cn1,·,-12.0%[53.3 µM],-13.1%[57.5 µM]
CC1(C)OCCn2c1nc1c(N3CCOCC3)nc(-c3cnc(N)nc3)nc12,·,·,12.7%
O=C1Nc2ccccc2/C1=C\c1ccc([N+](=O)[O-])cc1,·,·,-16.6%
Clc1cccc(C2=NC(c3cccs3)=Nc3ccc(Br)cc3N2)c1,i,?,89.1µM*
O=C(CNC(=O)C1CCCCCC1)OC(C(=O)Nc1cc(C(F)(F)F)ccc1Cl)c1ccccc1 (stereo unspecified),·,·,9.4%

# High-throughput results as filed in PubChem BioAssay.
